In PMC11006913:

Experiments:
Assay in all cases: PBM; 200 nM protein, PBS
Settings in all cases: dsDNA, one strand shown
[1] = molecular target: HESX1 (Homo sapiens, UniProt Q9UBX0 95-180, R165K)
[2] = molecular target: SHOX (Homo sapiens, UniProt O15266 103-189)
[3] = molecular target: HESX1 (Homo sapiens, UniProt Q9UBX0 95-180)
[4] = molecular target: HOXA4 (Homo sapiens, UniProt Q00056 201-287, R217L)
[5] = molecular target: MSX2 (Homo sapiens, UniProt P35548 130-214, R199I)
[6] = molecular target: SHOX (Homo sapiens, UniProt O15266 103-189, R173C)
Sequence of SHOX (Homo sapiens, UniProt O15266 103-189, R173C) (O15266 103-189 R173C): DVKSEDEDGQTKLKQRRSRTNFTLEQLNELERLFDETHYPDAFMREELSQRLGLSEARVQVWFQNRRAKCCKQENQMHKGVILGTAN

[7] = molecular target: PROP1 (Homo sapiens, UniProt O75360 56-141)
Sequence of PROP1 (Homo sapiens, UniProt O75360 56-141) (O75360 56-141): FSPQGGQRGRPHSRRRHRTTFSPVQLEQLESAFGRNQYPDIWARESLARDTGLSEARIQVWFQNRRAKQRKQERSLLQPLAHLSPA

[8] = molecular target: HESX1 (Homo sapiens, UniProt Q9UBX0 95-180, R109Q)
Sequence of HESX1 (Homo sapiens, UniProt Q9UBX0 95-180, R109Q) (Q9UBX0 95-180 R109Q): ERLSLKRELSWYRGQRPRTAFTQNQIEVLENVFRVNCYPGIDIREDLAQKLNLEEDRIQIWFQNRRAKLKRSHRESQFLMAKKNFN

[9] = molecular target: PROP1 (Homo sapiens, UniProt O75360 56-141, R99H)
Sequence of PROP1 (Homo sapiens, UniProt O75360 56-141, R99H) (O75360 56-141 R99H): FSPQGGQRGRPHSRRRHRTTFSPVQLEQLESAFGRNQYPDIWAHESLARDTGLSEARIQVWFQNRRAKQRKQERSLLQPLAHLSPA

[10] = molecular target: ALX3 (Homo sapiens, UniProt O95076 139-225, L168Q)
Sequence of ALX3 (Homo sapiens, UniProt O95076 139-225, L168Q) (O95076 139-225 L168Q): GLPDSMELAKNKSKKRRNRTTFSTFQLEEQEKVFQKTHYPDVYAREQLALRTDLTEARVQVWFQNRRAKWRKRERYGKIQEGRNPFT

[11] = molecular target: HESX1 (Homo sapiens, UniProt Q9UBX0 95-180, P111T)
Sequence of HESX1 (Homo sapiens, UniProt Q9UBX0 95-180, P111T) (Q9UBX0 95-180 P111T): as the sequence (Q9UBX0 95-180 R109Q) above, with Q15R, P17T counted along it

[12] = molecular target: PROP1 (Homo sapiens, UniProt O75360 56-141, F88S)
Sequence of PROP1 (Homo sapiens, UniProt O75360 56-141, F88S) (O75360 56-141 F88S): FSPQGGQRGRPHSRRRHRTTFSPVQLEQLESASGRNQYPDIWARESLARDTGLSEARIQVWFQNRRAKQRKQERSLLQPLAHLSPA

[13] = molecular target: MSX2 (Homo sapiens, UniProt P35548 130-214, F161Y)
Sequence of MSX2 (Homo sapiens, UniProt P35548 130-214, F161Y) (P35548 130-214 F161Y): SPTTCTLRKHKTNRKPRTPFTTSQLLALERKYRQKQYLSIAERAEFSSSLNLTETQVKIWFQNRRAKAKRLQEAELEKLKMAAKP

[14] = molecular target: HESX1 (Homo sapiens, UniProt Q9UBX0 95-180, F115L)
Sequence of HESX1 (Homo sapiens, UniProt Q9UBX0 95-180, F115L) (Q9UBX0 95-180 F115L): as the sequence (Q9UBX0 95-180 R109Q) above, with Q15R, F21L counted along it

[15] = molecular target: HOXB4 (Homo sapiens, UniProt P17483 148-234)
Sequence of HOXB4 (Homo sapiens, UniProt P17483 148-234) (P17483 148-234): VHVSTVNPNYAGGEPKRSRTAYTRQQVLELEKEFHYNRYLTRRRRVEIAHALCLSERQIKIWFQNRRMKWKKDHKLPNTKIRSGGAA

[16] = molecular target: HOXB4 (Homo sapiens, UniProt P17483 148-234, V174I)
Sequence of HOXB4 (Homo sapiens, UniProt P17483 148-234, V174I) (P17483 148-234 V174I): as the sequence (P17483 148-234) above, with V27I counted along it

[17] = molecular target: ALX3 (Homo sapiens, UniProt O95076 139-225, N203Q)
Sequence of ALX3 (Homo sapiens, UniProt O95076 139-225, N203Q) (O95076 139-225 N203Q): as the sequence (O95076 139-225 L168Q) above, with Q30L, N65Q counted along it

[18] = molecular target: ALX3 (Homo sapiens, UniProt O95076 139-225)
Sequence of ALX3 (Homo sapiens, UniProt O95076 139-225) (O95076 139-225): as the sequence (O95076 139-225 L168Q) above, with Q30L counted along it

[19] = molecular target: ALX3 (Homo sapiens, UniProt O95076 139-225, L168V)
Sequence of ALX3 (Homo sapiens, UniProt O95076 139-225, L168V) (O95076 139-225 L168V): as the sequence (O95076 139-225 L168Q) above, with Q30V counted along it

[20] = molecular target: ALX3 (Homo sapiens, UniProt O95076 139-225, N203S)
Sequence of ALX3 (Homo sapiens, UniProt O95076 139-225, N203S) (O95076 139-225 N203S): as the sequence (O95076 139-225 L168Q) above, with Q30L, N65S counted along it

Sequence of SHOX (Homo sapiens, UniProt O15266 103-189) (O15266 103-189): as the sequence (O15266 103-189 R173C) above, with C71R counted along it
Sequence of HOXA4 (Q00056 201-287 R217L): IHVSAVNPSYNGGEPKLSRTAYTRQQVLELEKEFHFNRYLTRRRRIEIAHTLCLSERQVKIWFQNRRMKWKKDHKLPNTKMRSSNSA
Sequence of HESX1 (Homo sapiens, UniProt Q9UBX0 95-180) (Q9UBX0 95-180): as the sequence (Q9UBX0 95-180 R109Q) above, with Q15R counted along it
Sequence of MSX2 (Homo sapiens, UniProt P35548 130-214, R199I) (P35548 130-214 R199I): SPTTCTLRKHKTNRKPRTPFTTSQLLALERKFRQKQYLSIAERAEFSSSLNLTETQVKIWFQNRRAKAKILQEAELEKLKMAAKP
Sequence of HESX1 (Homo sapiens, UniProt Q9UBX0 95-180, R165K) (Q9UBX0 95-180 R165K): as the sequence (Q9UBX0 95-180 R109Q) above, with Q15R, R71K counted along it

Sequence | binding signal [1] | binding signal [2] | binding signal [3] | binding signal [4] | binding signal [5] | binding signal [6] | binding signal [7] | binding signal [8] | binding signal [9] | binding signal [10] | binding signal [11] | binding signal [12] | binding signal [13] | binding signal [14] | binding signal [15] | binding signal [16] | binding signal [17] | binding signal [18] | binding signal [19] | binding signal [20]
TAATTGCA | 12 upbm affinity estimate (log intensity, higher = more binding, comparable within an allelic series) | 11.4 upbm affinity estimate (log intensity, higher = more binding, comparable within an allelic series) | 12.1 upbm affinity estimate (log intensity, higher = more binding, comparable within an allelic series) | 11.9 upbm affinity estimate (log intensity, higher = more binding, comparable within an allelic series) | 13 upbm affinity estimate (log intensity, higher = more binding, comparable within an allelic series) | 9.1 upbm affinity estimate (log intensity, higher = more binding, comparable within an allelic series) | 11.1 upbm affinity estimate (log intensity, higher = more binding, comparable within an allelic series) | 8.74 upbm affinity estimate (log intensity, higher = more binding, comparable within an allelic series) | 11.1 upbm affinity estimate (log intensity, higher = more binding, comparable within an allelic series) | 10.2 upbm affinity estimate (log intensity, higher = more binding, comparable within an allelic series) | 10.6 upbm affinity estimate (log intensity, higher = more binding, comparable within an allelic series) | 7.7 upbm affinity estimate (log intensity, higher = more binding, comparable within an allelic series) | 13.6 upbm affinity estimate (log intensity, higher = more binding, comparable within an allelic series) | 7.5 upbm affinity estimate (log intensity, higher = more binding, comparable within an allelic series) | – | – | – | – | – | –
CTCAATTA | 12.7 upbm affinity estimate (log intensity, higher = more binding, comparable within an allelic series) | 12 upbm affinity estimate (log intensity, higher = more binding, comparable within an allelic series) | 12.7 upbm affinity estimate (log intensity, higher = more binding, comparable within an allelic series) | 12 upbm affinity estimate (log intensity, higher = more binding, comparable within an allelic series) | 12.7 upbm affinity estimate (log intensity, higher = more binding, comparable within an allelic series) | 9.56 upbm affinity estimate (log intensity, higher = more binding, comparable within an allelic series) | 11.5 upbm affinity estimate (log intensity, higher = more binding, comparable within an allelic series) | 9.12 upbm affinity estimate (log intensity, higher = more binding, comparable within an allelic series) | 11.6 upbm affinity estimate (log intensity, higher = more binding, comparable within an allelic series) | 10.5 upbm affinity estimate (log intensity, higher = more binding, comparable within an allelic series) | 11.2 upbm affinity estimate (log intensity, higher = more binding, comparable within an allelic series) | 7.64 upbm affinity estimate (log intensity, higher = more binding, comparable within an allelic series) | 13.5 upbm affinity estimate (log intensity, higher = more binding, comparable within an allelic series) | 7.72 upbm affinity estimate (log intensity, higher = more binding, comparable within an allelic series) | 13.1 upbm affinity estimate (log intensity, higher = more binding, comparable within an allelic series) | 13.8 upbm affinity estimate (log intensity, higher = more binding, comparable within an allelic series) | 8.29 upbm affinity estimate (log intensity, higher = more binding, comparable within an allelic series) | 12.5 upbm affinity estimate (log intensity, higher = more binding, comparable within an allelic series) | 9.95 upbm affinity estimate (log intensity, higher = more binding, comparable within an allelic series) | 8.43 upbm affinity estimate (log intensity, higher = more binding, comparable within an allelic series)
AATTAACA | 11.9 upbm affinity estimate (log intensity, higher = more binding, comparable within an allelic series) | 11.9 upbm affinity estimate (log intensity, higher = more binding, comparable within an allelic series) | 12 upbm affinity estimate (log intensity, higher = more binding, comparable within an allelic series) | 12.1 upbm affinity estimate (log intensity, higher = more binding, comparable within an allelic series) | 12.4 upbm affinity estimate (log intensity, higher = more binding, comparable within an allelic series) | 9.76 upbm affinity estimate (log intensity, higher = more binding, comparable within an allelic series) | 11.3 upbm affinity estimate (log intensity, higher = more binding, comparable within an allelic series) | 9.41 upbm affinity estimate (log intensity, higher = more binding, comparable within an allelic series) | 11.1 upbm affinity estimate (log intensity, higher = more binding, comparable within an allelic series) | 10.6 upbm affinity estimate (log intensity, higher = more binding, comparable within an allelic series) | 10.7 upbm affinity estimate (log intensity, higher = more binding, comparable within an allelic series) | 7.88 upbm affinity estimate (log intensity, higher = more binding, comparable within an allelic series) | 13.2 upbm affinity estimate (log intensity, higher = more binding, comparable within an allelic series) | 8.02 upbm affinity estimate (log intensity, higher = more binding, comparable within an allelic series) | 13 upbm affinity estimate (log intensity, higher = more binding, comparable within an allelic series) | 13.8 upbm affinity estimate (log intensity, higher = more binding, comparable within an allelic series) | 8.55 upbm affinity estimate (log intensity, higher = more binding, comparable within an allelic series) | 12.5 upbm affinity estimate (log intensity, higher = more binding, comparable within an allelic series) | 10.2 upbm affinity estimate (log intensity, higher = more binding, comparable within an allelic series) | 8.67 upbm affinity estimate (log intensity, higher = more binding, comparable within an allelic series)
GGAAGACC | 6.27 upbm affinity estimate (log intensity, higher = more binding, comparable within an allelic series) | 7.12 upbm affinity estimate (log intensity, higher = more binding, comparable within an allelic series) | 6.19 upbm affinity estimate (log intensity, higher = more binding, comparable within an allelic series) | – | – | 7.18 upbm affinity estimate (log intensity, higher = more binding, comparable within an allelic series) | – | 6.45 upbm affinity estimate (log intensity, higher = more binding, comparable within an allelic series) | – | – | 6.41 upbm affinity estimate (log intensity, higher = more binding, comparable within an allelic series) | – | – | 6.45 upbm affinity estimate (log intensity, higher = more binding, comparable within an allelic series) | – | – | – | – | – | –
AATTAACT | 12.1 upbm affinity estimate (log intensity, higher = more binding, comparable within an allelic series) | 11.8 upbm affinity estimate (log intensity, higher = more binding, comparable within an allelic series) | 12.2 upbm affinity estimate (log intensity, higher = more binding, comparable within an allelic series) | 12.1 upbm affinity estimate (log intensity, higher = more binding, comparable within an allelic series) | 12.4 upbm affinity estimate (log intensity, higher = more binding, comparable within an allelic series) | 9.37 upbm affinity estimate (log intensity, higher = more binding, comparable within an allelic series) | 11.5 upbm affinity estimate (log intensity, higher = more binding, comparable within an allelic series) | 9.2 upbm affinity estimate (log intensity, higher = more binding, comparable within an allelic series) | 11.4 upbm affinity estimate (log intensity, higher = more binding, comparable within an allelic series) | 10.7 upbm affinity estimate (log intensity, higher = more binding, comparable within an allelic series) | 10.7 upbm affinity estimate (log intensity, higher = more binding, comparable within an allelic series) | 7.8 upbm affinity estimate (log intensity, higher = more binding, comparable within an allelic series) | 13.1 upbm affinity estimate (log intensity, higher = more binding, comparable within an allelic series) | 7.81 upbm affinity estimate (log intensity, higher = more binding, comparable within an allelic series) | – | – | 8.48 upbm affinity estimate (log intensity, higher = more binding, comparable within an allelic series) | 12.5 upbm affinity estimate (log intensity, higher = more binding, comparable within an allelic series) | 10.2 upbm affinity estimate (log intensity, higher = more binding, comparable within an allelic series) | 8.69 upbm affinity estimate (log intensity, higher = more binding, comparable within an allelic series)
GACAATTA | 11.7 upbm affinity estimate (log intensity, higher = more binding, comparable within an allelic series) | 11.6 upbm affinity estimate (log intensity, higher = more binding, comparable within an allelic series) | 12 upbm affinity estimate (log intensity, higher = more binding, comparable within an allelic series) | – | 12.7 upbm affinity estimate (log intensity, higher = more binding, comparable within an allelic series) | 9.21 upbm affinity estimate (log intensity, higher = more binding, comparable within an allelic series) | – | 8.59 upbm affinity estimate (log intensity, higher = more binding, comparable within an allelic series) | 10.8 upbm affinity estimate (log intensity, higher = more binding, comparable within an allelic series) | – | 10.4 upbm affinity estimate (log intensity, higher = more binding, comparable within an allelic series) | – | 13.4 upbm affinity estimate (log intensity, higher = more binding, comparable within an allelic series) | 7.41 upbm affinity estimate (log intensity, higher = more binding, comparable within an allelic series) | – | – | – | – | – | –
